Htt clearance = mutant huntingtin protein clearance; HeLa Exon1htt(103Q)mCFP, aggregate imaging; zero = plate's median compound well; AID 853; inhibition, % at 1.5 µM; 47,000 compounds, 0.42% hits;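 active = inhibition of aggregate fluorescence above about 70%, also judged a hit by eye on the cell image, limit read from the data, passing the limit was not always enough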;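 also: cells exposed to compound for three days before fixation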
M1 agonist = activates the M1 muscarinic receptor; CHO-M1 cells, Fluo-4 calcium fluorescence, agonist mode; hits give high values; B-score at 10 µM; 64,000 compounds, 3% hits; AID 626;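 active = fluorescence rise, raw or as B-score row- and column-corrected plate score, outside the 99.7% band of its plate's samples, either direction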
Autofluor 339 = intrinsic fluorescence of library compounds, ex339/em460 – biochemical, MLSMR library, data from DPM-DC assay, artefact control, profiling panel; fluorescence fold increase at 10 µM; compound autofluorescence, ex339/em460 nm, NADH buffer; hits give high values; 1 = no-compound wells, NADH background; 65,000 compounds, 5.5% hits; AID 709;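 active = at 10 µM, mean starting fluorescence two-fold or more over control wells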;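 also: signal is the first read of a kinetic run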
M1 antag = M1 muscarinic receptor (rat) antagonism; P08482; 64,000 compounds, 3.4% hits; AID 628; CHO-M1 cells, Fluo-4 calcium, ACh EC80 antagonist mode; hits give low values; B-score at 10 µM;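 active = calcium fluorescence response, raw or row-and-column corrected B-score, differing from the plate sample mean either way at a set confidence level, mostly lower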
Target sequence (P08482 whole entry, looked up): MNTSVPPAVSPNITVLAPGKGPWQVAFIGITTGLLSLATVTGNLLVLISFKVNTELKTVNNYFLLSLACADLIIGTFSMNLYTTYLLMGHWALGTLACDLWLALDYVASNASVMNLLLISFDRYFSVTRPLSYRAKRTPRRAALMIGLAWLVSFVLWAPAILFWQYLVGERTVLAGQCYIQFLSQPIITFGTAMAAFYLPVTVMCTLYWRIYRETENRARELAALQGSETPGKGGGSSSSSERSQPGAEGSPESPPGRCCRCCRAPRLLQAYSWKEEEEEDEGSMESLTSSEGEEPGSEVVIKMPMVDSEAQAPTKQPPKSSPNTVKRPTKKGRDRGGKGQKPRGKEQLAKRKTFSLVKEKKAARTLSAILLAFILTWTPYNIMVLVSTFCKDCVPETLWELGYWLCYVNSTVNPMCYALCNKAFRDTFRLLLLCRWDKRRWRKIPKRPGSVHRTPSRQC
NADH enzymes = inhibition of NAD/NADH coupling enzymes, library profiling; IC50, µM (series often up to 10 µM), for the others: at the top dose inhibition; AID 774; 65,000 compounds, 0.02% hits; coupled PK/LDH NADH assays, four targets;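 active = single-dose screening hits from any of four coupled enzyme assays that gave an IC50 when retested across doses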;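 also: the DPM-DC format reads NADH fluorescence rather than 340 nm absorbance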
Abs 340nm = compound absorbs light at 340 nm; 65,000 tested, under 10 active; fold change at 10 µM; compound absorbance at 340 nm, fold over control;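 active = at 10 µM dose, initial 340 nm absorbance at least 2 fold that of control wells; inactive = change under 2 fold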;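 also: initial absorbance extrapolated from kinetic A340 decline of NADH oxidation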
Active calls of the source: *; ? = inconclusive; · = no result shown. Most compounds without a hit are left out; they make up all but 9.3% or so of the library.

SMILES	Htt clearance	M1 agonist	Autofluor 339	M1 antag	NADH enzymes	Abs 340nm
COc1c2ccoc2nc2c(OC)c(OCC(O)C(C)(C)O)ccc12 (configuration not stated)	-23	0.16	2.5*	0.029	1%	1
Cn1c(NC(=O)c2ccc(Br)o2)cc(=O)n(C)c1=O	4	-0.037	0.99	0.34	3%	1.2
NC(=O)c1ccsc1NC(=O)COC(=O)c1ccccc1NCc1ccco1	·	-0.32	2.1*	-0.76	0%	1.1
N#Cc1cccc(-c2cn(S(=O)(=O)c3ccc(Cl)cc3)nc2N)c1	·	-1.4	1.1	1.2	5%	1
Cc1cc(C)c2cc(C#N)c(N3CCCC3)nc2c1	·	0.11	2.2*	0.9	8%	1
COc1ccc(-n2c(Cc3cccn3C)nnc2SCC(=O)Nc2ccccc2C)cc1	20	-0.12	1.1	0.93	3%	1
CCCc1nc(-c2cc3ccc(C)cc3[nH]c2=O)no1	6	-0.73	2.2*	0.046	7%	1.1
COc1cccc(C2(O)CCN(C(=O)C3CCC3)CC2)c1	·	-0.32	1.1	-0.23	1%	0.97
CCOC(=O)c1c(-c2ccccc2)[nH]c2ccc(O)cc12	52	0.068	3.7*	-0.54	5%	1.1
CCn1c(Cc2ccccc2)nnc1SCC(=O)Nc1ccccc1N1CCOCC1	-31	·	·	·	·	·
CCOC(=O)c1ccccc1NC(=O)/C(C)=C/C(=O)O	25	·	·	·	·	·
COCc1cc(C)nc(NC2CCCCC2)c1C#N	-1	2.3	3.7*	-1	4%	1.1
COc1nc(N(C#N)CC(N)=O)nc(N2CCCC2)n1	-2	-0.55	1.1	0.096	8%	0.97
CCCCn1c(=O)[nH]c(=O)c2c1nc(-c1ccc(C#N)cc1)n2C1CCCC1	16	0.49	5.2*	-0.04	9%	1
Cc1cccc2cc(COC(=O)c3ccccn3)c(=O)[nH]c12	·	-0.0041	1.2	0.72	2%	1
CCN(CC)c1ccc(-c2nn3c(-c4ccccc4OC)nnc3s2)cc1	?	0.21	3.6*	0.2	4%	1.1
CCOc1ccccc1C(=O)N(C)Cc1cc2cc(OC)ccc2[nH]c1=O	·	-1.2	2.7*	0.53	9%	1.1
CCOC(=O)c1ccccc1NC(=O)Cn1cnc2c(cnn2-c2ccc(OC)cc2)c1=O	86*	-0.066	1.4	-0.93	2%	1
Cc1cc(C(F)F)n2nc(C(=O)Nc3cccnc3Cl)nc2n1	20	·	·	·	·	·
CCNc1nc2c(c(=O)[nH]c(=O)n2C)n1Cc1ccc(F)cc1	·	-0.21	1	-1.1	7%	1
CCOc1nc(Nc2ccc(-c3nc4ccccc4o3)cc2)nc(N2CCOCC2)n1	·	0.031	4.8*	0.0079	4%	1.1
CCOC(=O)C1CCCN(c2cc(=O)n(-c3ccccc3Cl)c(=O)[nH]2)C1 (configuration not stated)	·	-0.0021	1.1	0.52	5%	1.1
CC1(c2ccc(OC(F)F)cc2)NC(=O)N(CC(=O)Nc2ccc3c(c2)OCO3)C1=O (configuration not stated)	·	23*	1	0.25	2%	1
CC(C)Cn1c2nc3ccccc3nc2c2c(=O)n(CCN3CCOCC3)cnc21	·	-1.1	3.5*	-0.048	10%	1.1
COc1nc(-c2ccccc2)cc(-c2ccc(OC)c(OC)c2)n1	·	0.65	2.2*	-0.11	0%	1.2
SMILES	Htt clearance	M1 agonist	Autofluor 339	M1 antag	NADH enzymes	Abs 340nm
OCCCc1nc2n(n1)C(c1ccccc1)C=C(c1ccc(F)cc1)N2 (configuration not stated)	8	2.3	2*	0.15	7%	1.1
CCOC(=O)N1CCN(C(=O)COc2ccc3c(c2)C(=O)CC2(CCN(C(C)=O)CC2)O3)CC1	36	-0.3	5*	0.58	7%	1
Cc1nc2c(-c3ccccc3)c(C)nn2c(C)c1CCC(=O)N1CCOCC1	-22	0.26	1.2	1.3	5%	1.1
Cc1cccc(C)c1OCC(O)CNS(=O)(=O)c1ccccc1C(=O)N1CCCCC1 (configuration not stated)	-8	4.8	1	-1.1	1%	0.99
OCCNc1nc(N2CCN(Cc3ccccc3)CC2)nc2ccccc12	30	0.12	2*	-0.45	12%	1
CCN1C(=O)c2cccc3c(NC(=O)c4ccc(S(=O)(=O)N5CCOCC5)cc4)ccc1c23	72*	-0.66	1	-0.75	6%	1.1
CC(C)N(CCc1ccncc1)C(=O)Nc1ccc(Cl)c(Cl)c1	21	0.015	1.1	-1.5	5%	1.1
CCC(=O)N(Cc1cc2cc(OC)ccc2[nH]c1=O)c1ccc(C)cc1C	·	-0.59	3.1*	0.23	10%	1
CCN(CC)C(=O)COc1cccc2ccccc12	·	-0.44	1.2	-0.054	8%	1
CCOc1ccccc1-n1c(SCC(=O)Nc2ccc(CC)cc2)nc2n[nH]c(C)c2c1=N	·	-0.66	4.9*	-0.32	13%	1.1
CC1Cc2ccccc2N1C(=O)c1cc2sccc2n1Cc1ccc(F)cc1 (configuration not stated)	9	·	·	·	·	·
O=C(NC1CCCCC1)C(c1ccc(F)cc1)N(Cc1ccc2c(c1)OCO2)C(=O)c1cnsn1 (configuration not stated)	43	·	·	·	·	·
O=S(=O)(N1CCOCC1)n1c(Cc2ccccc2)nc2ccccc21	25	0.17	1.1	0.62	2%	1.1
COC(=O)c1ccc(C2C(C(C)=O)=C(O)C(=O)N2CCO)cc1 (configuration not stated)	54	0.32	1.1	0.9	10%	1
Cc1cccc(N2CCN(C(=O)c3cc4c(=O)n(C)c5ccccc5c4n3C)CC2)c1C	0	-0.67	1.1	0.6	5%	1
CC1(C)CC(C#N)(N2CCOCC2)CCO1 (configuration not stated)	-111	0.0026	1.1	0.95	2%	1.1
Cc1cc(-c2ccc(F)cc2)nc2cc(C(N)=O)nn12	·	0.6	2.1*	0.7	8%	1
COc1ccc2cc(CN(CCO)C(=O)c3ccc(Br)cc3)c(=O)[nH]c2c1	-22	-0.17	1.3	-0.48	10%	1
O=C1Nc2ccccc2C(O)(C(=O)NC2CC2)N1c1ccc(Cl)c(Cl)c1 (configuration not stated)	·	0	1.1	-1.4	4%	1
Cc1cc(C)c2oc(=O)cc(CN3CCOCC3)c2c1	·	0.47	1.1	0.55	2%	1
COc1ccc(CNC(=O)CSc2nnc(Cn3nnc4ccccc43)n2C)cc1	-5	·	·	·	·	·
CCOC(=O)c1[nH]c2cc3c(cc2c1NC(=O)CN1CCC2(CC1)OCCO2)OCO3	42	1.5	2.3*	-0.039	1%	1.1
O=C(CN1CCN(c2ccccc2F)CC1)c1ccc2cc[nH]c2c1	-12	-0.31	2.1*	0.44	2%	1.1
CCN(Cc1cc2cc(OC)ccc2[nH]c1=O)C(=O)Cc1ccc(OC)cc1	13	-0.58	2.4*	0.83	1%	1
Cc1ccc(S(=O)(=O)NC(=O)COc2ccccc2C(N)=O)cc1	34	0.91	1.1	0.3	4%	1.1
c1ccc2c(c1)OCC(c1nnc3sc(-c4ccc5c(c4)OCO5)nn13)O2 (configuration not stated)	4	1.3	2.6*	-0.0025	6%	1
